Shown are actives, neighbours in structure and some others; about 0.5% of the full set was active somewhere.
E coli growth-1 – bacterial growth inhibition, counter-screen for AddAB inhibitors; inhibition, % at 11.9 µM; 330,000 tested, 0.27% active; E. coli V3065 growth, OD600 absorbance, 18 h;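 active = inhibition above the campaign's mean inhibition across all tested compounds plus 3 SD, cut at about 9.9% in these data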;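 note: uninfected addAB+ strain grown without phage in ampicillin broth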
E coli growth-2 – E. coli growth inhibition | Escherichia coli growth, OD600, 23 h; hits give low values | OD600 absorbance (test concentration not listed) | 330,000 tested, 0.21% active;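 active = OD600 absorbance below the run mean of sample wells minus 3.6 SD, in any replicate, cut at about 0.56 in these data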
phage Ecoli inh – E. coli growth loss with phage present. inhibition, % at 11.9 µM. 360,000 tested, 0.26% active. growth absorbance; in the data active = inhibition above about 11%
Tat transport – inhibitors of E. coli Tat protein transport. E. coli MC4100 TorA-mCherry Tat export, fluorescence. inhibition, % at 10 µM. 340,000 tested, 0.036% active;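 active = mean replicate inhibition at least 50% and at least half of replicates individually reaching 50%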;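 note: exported cargo escapes ClpAP degradation while cytoplasmic cargo is degraded and loses fluorescence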
AddAB inh – less growth of phage-infected E. coli with AddAB; E. coli expressing H. pylori AddAB, absorbance growth; inhibition, % at 11.9 µM; 330,000 tested, 0.29% active; in the data active = inhibition above about 12%
Each line names hits and unclear results; the compound was inactive in the other large screens.

CCCCCCCCN1C(CC(=O)O)c2cc(C(F)(F)F)ccc2S1(=O)=O (configuration not stated)	none (no result: E coli growth-1, phage Ecoli inh, Tat transport, AddAB inh)
C[C@H]1COc2c(C3(N)CC3)c(F)cc3c(=O)c(C(=O)O)cn1c23	E coli growth-1 102, AddAB inh 100 (no result: E coli growth-2, phage Ecoli inh, Tat transport)
Cc1nnc(NC(=O)CSc2ccc(-c3ccccn3)nn2)s1	E coli growth-1 9.9 (no result: phage Ecoli inh, Tat transport)
C=CCOc1cccc(C=C2C(=O)N(Cc3ccc(C)cc3)C(C)=C2C(=O)OC)c1	none (no result: E coli growth-1, phage Ecoli inh, Tat transport, AddAB inh)
O=C(Nc1ccc([N+](=O)[O-])cc1Cl)c1cccc([N+](=O)[O-])c1	none (no result: E coli growth-1, E coli growth-2, Tat transport, AddAB inh)
Cc1ccsc1C(=O)Nc1nnc(-c2ccco2)o1	E coli growth-2 0.41
O=C1C=C(c2cccc(CO)c2)CC(c2ccc3c(c2)OCO3)C1 (configuration not stated)	none (no result: E coli growth-1, phage Ecoli inh, Tat transport, AddAB inh)
COc1ccc(CC(N)C(=O)NC2C(CO)OC(n3cnc4c(N(C)C)ncnc43)C2O)cc1 (configuration not stated)	E coli growth-2 0.302 (no result: E coli growth-1, phage Ecoli inh, Tat transport, AddAB inh)
COc1ccc(OC2C=CC(c3ccccc3)OC2CON=C(C)CCC(=O)OCC2OC(c3ccccc3)C=CC2Oc2ccc(OC)cc2)cc1 (configuration not stated)	none (no result: E coli growth-1, phage Ecoli inh, Tat transport, AddAB inh)
CCCCCCCCCCCCCCCCn1cc[n+](C)c1	E coli growth-2 0.0655, Tat transport inconclusive
Cn1nnnc1SCC1=C(C(=O)O)N2C(=O)C(NC(=O)C3CC3c3ccccc3)C2SC1 (configuration not stated)	none
CN(C)CCn1nnnc1SCC1=C(C(=O)O)N2C(=O)C(NC(=O)Cc3csc(N)n3)C2SC1 (configuration not stated)	E coli growth-2 0.0615 (no result: E coli growth-1, phage Ecoli inh, Tat transport, AddAB inh)
COc1ccccc1NC(=O)CSc1ccc(-c2ccccn2)nn1	phage Ecoli inh 11.7
CN1CC2C(c3ccc(C(F)(F)F)cc3)C3(c4cccnc4)CC2(C3)C1c1ccccc1 (configuration not stated)	none (no result: E coli growth-1, phage Ecoli inh, Tat transport, AddAB inh)
CC1CC[C@]2(C(=O)O)CC[C@]3(C)C(=CCC4[C@@]5(C)CCC(O)C(C)(C)C5CC[C@]43C)C2C1C (some centres not stated)	none (no result: E coli growth-1, phage Ecoli inh, Tat transport, AddAB inh)
CNCC(Cc1ccccc1)NCC(Cc1cccc2ccccc12)NCCc1ccc(C)cc1 (configuration not stated)	E coli growth-2 0.0475 (no result: E coli growth-1, phage Ecoli inh, Tat transport, AddAB inh)
COc1ccccc1C1=CC(=O)CC(c2ccc(F)cc2)C1 (configuration not stated)	none (no result: E coli growth-1, phage Ecoli inh, Tat transport, AddAB inh)
COCC1=C(C(=O)OC(C)OC(=O)OC(C)C)N2C(=O)[C@@H](NC(=O)/C(=N\OC)c3csc(N)n3)[C@H]2SC1 (some centres not stated)	none (no result: E coli growth-2)
COC(=O)C1=C(C)N(Cc2ccccc2C(F)(F)F)C(=NCc2cccc(C(F)(F)F)c2)NC1c1ccc(C(F)(F)F)cc1 (configuration not stated)	none (no result: E coli growth-1, E coli growth-2, Tat transport, AddAB inh)
O=[N+]([O-])c1cc(C(F)(F)F)ccc1N1CCN(S(=O)(=O)c2ccc3ccccc3c2)CC1	E coli growth-2 0.54
CCCCCCCCCCCCCCCC[n+]1cccc2ccccc21	E coli growth-2 0.092
Cc1nc2c(Br)cc(Br)cc2cc1O	E coli growth-2 0.559
Cc1nnc(SCC2=C(C(=O)O)N3C(=O)C(NC(=O)Cn4ncc(Cl)c4C)C3SC2)s1 (configuration not stated)	E coli growth-2 0.44
CCCCCCCCCCCCN1[C@@H](CC(=O)O)c2cc(C(F)(F)F)ccc2S1(=O)=O	Tat transport 52 (no result: E coli growth-2)
Cc1c(-n2c(SCC(C)C)nc3ccccc3c2=O)c(=O)n(-c2ccccc2)n1C	E coli growth-2 0.39
C=Cc1ncc(OC)c2c1[nH]c1ccccc12	E coli growth-2 0.49 (no result: phage Ecoli inh)
CCOC(=O)c1ccc(S(=O)(=O)NCCN(CC)CC)cc1	E coli growth-2 0.441
Oc1c(CN2CCCCC2)cc(Br)c2cccnc12	E coli growth-2 0.169
O=C(CSc1ccc(-c2ccccn2)nn1)c1ccc(F)cc1	E coli growth-1 11.4
O=C(/C=C/Nc1ccccc1)c1ccc(Cl)cc1Cl	none
CC1CCCCC1NC(=O)C(C#N)=Cc1ccc(F)c(F)c1 (configuration not stated)	none (no result: E coli growth-1, phage Ecoli inh, Tat transport, AddAB inh)
CCOC(=O)C1C2COc3ccc(C)cc3C2N2C(=O)CN(Cc3ccccc3)C(=O)[C@@]12C (some centres not stated)	none (no result: E coli growth-1, phage Ecoli inh, Tat transport, AddAB inh)
CC(C)CC(CO)N1CCN(Cc2ccc([N+](=O)[O-])cc2)CCC1=O (configuration not stated)	none (no result: E coli growth-1, phage Ecoli inh, Tat transport, AddAB inh)
CCc1nnc(NS(=O)(=O)c2ccc(N3C(=O)c4ccccc4C3=O)cc2)s1	none
Cc1cccc(N2C(=O)N3C4c5ccccc5OCC4C(c4ccccc4)[C@]3(C)C2=O)c1 (some centres not stated)	none (no result: E coli growth-1, phage Ecoli inh, Tat transport, AddAB inh)
O=C(NC1C2CC3CC(C2)CC1C3)c1ccc2c(c1)OCO2 (configuration not stated)	none
Clc1ccc2c(c1)C(N1CCNCC1)Cc1ccccc1S2 (configuration not stated)	E coli growth-2 0.546 (no result: phage Ecoli inh)
COCCN1C(=O)NC(c2ccccc2)C(C(C)=O)C1C (configuration not stated)	none (no result: E coli growth-1, phage Ecoli inh, Tat transport, AddAB inh)
O=C(CSc1nc2ccccc2[nH]1)Nc1ccc2c(c1)OCCO2	E coli growth-1 10.2
N#CC(=NNc1ccc(Cl)cc1)C(N)=S	E coli growth-2 0.454 (no result: E coli growth-1, phage Ecoli inh, Tat transport, AddAB inh)
CCN1/C(=C/C=C/C=C/c2sc3ccccc3[n+]2CC)Sc2ccccc21	E coli growth-1 19.6, AddAB inh 23.5 (no result: E coli growth-2, phage Ecoli inh, Tat transport)
CC(C)CC(COc1ccccc1)N1CCN(CCc2ccccc2)CCC1=O (configuration not stated)	none (no result: E coli growth-1, phage Ecoli inh, Tat transport, AddAB inh)
O=C(Nc1nc2ccccc2s1)c1ccc([N+](=O)[O-])o1	none
COc1cc(NS(=O)(=O)c2ccc(N)cc2)ncn1	E coli growth-1 16, AddAB inh 21 (no result: E coli growth-2, phage Ecoli inh, Tat transport)
CC(C)S(=O)(=O)c1csc(NC(=O)Nc2ccc(Cl)cc2)c1	E coli growth-2 0.474
Cc1cc(C)cc(N=C2NC(=O)/C(=C/c3cccs3)S2)c1	none
NC(=O)C1CC2(CC(c3cccc(NC(=O)CC(c4ccccc4)c4ccccc4)c3)=NO2)CN1C(=O)CC(c1ccccc1)c1ccccc1 (configuration not stated)	none (no result: E coli growth-1, phage Ecoli inh, Tat transport, AddAB inh)
O=C1C=C(c2cccc(Br)c2)CC(c2ccc(Cl)cc2)C1 (configuration not stated)	none (no result: E coli growth-1, phage Ecoli inh, Tat transport, AddAB inh)
O=C(NC(=Nc1nc2ccccc2o1)NC(=O)c1ccccc1)c1ccccc1	none
COc1ccccc1C(=O)NC(=Nc1nc2ccccc2o1)NC(=O)c1ccccc1OC	E coli growth-1 13.3, AddAB inh 14.0
Cc1nc(N)nc(N)c1Oc1ccc(Cl)cc1	E coli growth-2 0.52 (no result: E coli growth-1, AddAB inh)
CNC[C@H](Cc1ccccc1)NC[C@@H](Cc1cccc2ccccc12)NCCc1ccc(C)cc1	none (no result: E coli growth-2)

High-throughput results as filed in PubChem.
